Each molecule was assayed against Solute carrier family 2, facilitated glucose transporter member 1 (Homo sapiens) (UniProt P11166) (assay: ST_JUDE_LEISH: Cytotoxicity at 2uM final concentration against transgenic Leishmania Mexicana promastigotes LmGLUT1 that are glucose transport deficient and complemented with the human glucose transporter GLUT1. Activity is measured by DNA content using SYBR green in vitro).
Assay type: functional

Sequence of Solute carrier family 2, facilitated glucose transporter member 1 (Homo sapiens) (P11166 whole entry): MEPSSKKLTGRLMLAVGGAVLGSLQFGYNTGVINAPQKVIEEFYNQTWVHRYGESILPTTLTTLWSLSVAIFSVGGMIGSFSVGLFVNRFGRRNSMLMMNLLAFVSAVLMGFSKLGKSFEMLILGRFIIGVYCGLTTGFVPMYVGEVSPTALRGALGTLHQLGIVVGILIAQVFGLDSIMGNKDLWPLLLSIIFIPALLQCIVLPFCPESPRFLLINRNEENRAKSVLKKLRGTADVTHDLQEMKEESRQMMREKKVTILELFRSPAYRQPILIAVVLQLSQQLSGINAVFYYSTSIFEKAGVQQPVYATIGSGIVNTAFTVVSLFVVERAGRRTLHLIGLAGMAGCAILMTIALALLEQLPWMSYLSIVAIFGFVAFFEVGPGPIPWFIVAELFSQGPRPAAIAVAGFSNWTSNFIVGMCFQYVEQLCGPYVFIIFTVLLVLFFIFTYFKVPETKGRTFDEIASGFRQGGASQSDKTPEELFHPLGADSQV

SMILES	inhibition [%]
Cc1ccc2c(N/N=C/c3ccccc3[N+](=O)[O-])cc(C)nc2c1	2.06
COc1c(C2=CCN(CCCCNC(=O)c3ccc(-c4ccc(C#N)cc4)cc3)CC2)c(C)cc2c1C(C)(C)CCC2(C)C	2.63
COc1ccc2ccccc2c1CON1C(=N)N=C(N)NC1(C)C	1.59
Cc1cc(OCCCN2CCCCC2)ccc1NC(=O)COc1ccc(Cl)cc1C(=O)c1cc(Cl)cc(C#N)c1	60.8
COc1ccc2nccc([C@@H](O)CN3CCC(NC(=O)/C=C/c4ccc(F)c5ccccc45)CC3)c2c1	8.56
C=CCN(C(=O)c1ccc(Cl)c([N+](=O)[O-])c1)c1nc(-c2ccccc2)cs1	10.6
Cc1ccc(O)cc1Nc1ccnc2cc(-c3ccccn3)ccc12	5.99
C[C@@H](CC1CCCCC1)NCc1cccc(NS(=O)(=O)c2ccc(O)c(-c3ccno3)c2)c1	10.7
Cc1cc(Cl)c(S(=O)(=O)N(C)c2ccccc2)cc1OCC(=O)NC1CCCCC1	1.65
N#Cc1ccc(-c2cnc3ccc(NCc4ccc(S(N)(=O)=O)cc4)nn23)cc1	2.42
CNC(=O)CNC(=O)COc1cccc2ccccc12	2.49
CCc1ccc(C2CCN(CCCCNC(=O)c3ccc(NC(=O)c4ccc(Cl)cc4)cc3)CC2)c(OC(C)=O)c1	3.29
CC(C)c1ccc(NC(=O)N[C@H]2CCN(CCCCCNC(=O)/C=C/c3ccc(Cl)c(Cl)c3)C2)cc1	2.04
CC(C)[C@@H](NC(=O)NC1CCC(CCN2C3CCC2CC(OC(=O)C(CO)c2ccccc2)C3)CC1)C(O)(c1ccccc1)c1ccccc1 (stereo not given in full)	8.23
Cc1nc(C)c(-c2ccc(Sc3ccc(Cl)cc3)cc2)c(O)c1Br	-2.06
NCC1CCCN1Cc1ccc(-c2ccc(-c3nc4cc(C(F)(F)F)ccc4[nH]3)cc2)cc1 (stereo not given)	3.73
COc1cccc(OC2CCN(C(=O)c3cc(C(C)(C)C)nn3Cc3ccccc3)CC2)c1	1.4
COc1cc(NCC(CN)Cc2ccc3c(c2)OCO3)nc2ccccc12 (stereo not given)	4.7
COc1cccc2c(NN=Cc3ccccc3F)ccnc12	7.43
CN(Cc1ccccc1)C(=O)CCNS(=O)(=O)c1cc(Br)cnc1N	2.6

SMILES	inhibition [%]
Cc1ccc(-c2noc(=O)n2CC(=O)Nc2ccccc2-c2ccccc2)cc1	0.59
O=C(c1ccc([N+](=O)[O-])o1)N1CCC(c2cn(Cc3cccc(F)c3)c3ccccc23)CC1	50.1
c1ccc(COc2ccc(COc3ccc(Cn4ccnc4)cc3)cc2)cc1	2.93
Oc1cc2ccccc2cc1CNC1CCCCC1	1.31
N#CC(c1ccc(Cl)cc1)c1ccc2c(C(F)(F)F)cc(C(F)(F)F)nc2n1 (stereo not given)	2.34
Nc1nc(N)c2nc(C3CC=CCC3)c(N)nc2n1 (stereo not given)	2.95
Cc1cc(C(=O)Nc2ccc(-c3ccccc3)cc2)no1	2.6
NC1CCN(Cc2cccc(-c3ccc(-c4nc5cc(C(F)(F)F)ccc5[nH]4)cc3)c2)C1 (stereo not given)	0.52
CC(C)CNC(=O)c1cncc(-c2ccc(CN(C)C3CCN(C)CC3)cc2)c1	4.89
COc1ccc2nccc(N3CCC(CCNCc4ccc5c(n4)NC(=O)CO5)CC3)c2c1	1.72
CCc1cn(CCOC)c2ccc(C(=O)N[C@@H](Cc3ccccc3)[C@H](O)CNC(C)(C)CCCC(C)C)cc12	0.24
Oc1ccccc1N1CCN(c2ccc(-c3nc4ccccc4[nH]3)cn2)CC1	2.48
O=C(NCCN1CCCC1)c1cccc(-c2ccc(-c3nc4cc(C(F)(F)F)ccc4[nH]3)cc2)c1	1.29
CC(CN1CCN(CC(c2ccc(F)cc2)N2CCN(C)CC2)CC1)C(=O)c1ccc(O)cc1 (stereo not given)	2.71
CN(C)CCOc1cc(NC(=O)c2ccc(-c3ccc(Cl)cc3Cl)cc2)ccc1-c1ccccc1	0.11
Fc1ccc(-c2cc(NCCCn3ccnc3)nc(-c3cccnc3)n2)cc1	1.99
CCc1c(CCNCCCCCCNCc2ccc3c(c2CC)OCO3)ccc(OC)c1OC	10.6
SC(=Nc1ccc(Cl)c(Cl)c1)NN=Cc1ccccn1	1.55
NC1CCCN(Cc2cccc(-c3ccc(-c4nc5ccccc5[nH]4)s3)c2)C1 (stereo not given)	0.99
O=C(NCC1CC1)C1CCN(C(c2ccc(Cl)cc2)c2ccc(Cl)cc2)CC1	0.44

Reference: ChEMBL document CHEMBL3433997, “St. Jude Leishmania screening dataset” (2016)
